This note sets out measurements from PubChem BioAssay (EPA / NIEHS).

Inconclusive results are not listed. Calls of active or inactive are those of the source. The calls were made as follows, unless noted: active = hit-call score of the fitted dose curve at least 0.9, where 1 is the maximum; inactive = score below 0.9.

The target of test [1] is human Retinoid X Receptor beta (RXRb), RXRB (gene 6257) (UniProt P28702). As to the kind of experiment: ATG_RXRb_TRANS: Attagene TRANS-FACTORIAL HepG2 Assay for human Retinoid X Receptor beta (RXRb) (AID 2283013; active = hit-call score of the fitted dose curve at least 0.9, where 1 is the maximum). The method in brief: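 HepG2 cells transiently transfected with multiplexed reporter units driven by GAL4-UAS and exogenous chimeric NR-Gal4 proteins; treated 24 h. Reporter mRNA measured by RT-PCR, 6-FAM labelling and capillary electrophoresis; gain-of-signal fitted versus DMSO baseline.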
Chain of human Retinoid X Receptor beta (RXRb), RXRB (gene 6257) (P28702 whole entry, looked up, the tested form may be a part): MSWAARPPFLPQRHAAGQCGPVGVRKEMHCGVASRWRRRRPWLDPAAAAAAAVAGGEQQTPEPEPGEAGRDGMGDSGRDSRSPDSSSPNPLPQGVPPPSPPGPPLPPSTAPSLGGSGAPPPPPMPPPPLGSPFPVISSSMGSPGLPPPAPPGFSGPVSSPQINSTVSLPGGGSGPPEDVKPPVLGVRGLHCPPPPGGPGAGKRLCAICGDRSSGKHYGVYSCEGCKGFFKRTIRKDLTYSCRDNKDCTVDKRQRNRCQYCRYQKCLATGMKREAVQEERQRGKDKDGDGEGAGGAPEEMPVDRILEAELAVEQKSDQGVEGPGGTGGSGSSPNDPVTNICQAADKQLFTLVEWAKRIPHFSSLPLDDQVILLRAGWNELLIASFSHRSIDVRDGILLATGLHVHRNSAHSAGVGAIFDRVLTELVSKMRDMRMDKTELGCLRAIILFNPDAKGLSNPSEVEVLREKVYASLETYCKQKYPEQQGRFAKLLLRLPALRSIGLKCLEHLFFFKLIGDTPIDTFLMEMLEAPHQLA

Read-out in test [2]: E-selectin (Homo sapiens) (UniProt P16581)
As to the kind of experiment: BSK_3C_Eselectin: BioMAP Diversity Plus: 3C Assay for Eselectin Biomarker Activity (AID 2283015).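 As to outcome: cell surface E-selectin protein quantified by ELISA 24 h after dosing.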 As to conditions: primary human endothelial cells (HUVEC); actives raise or lower the signal. The method in brief: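 Primary human umbilical vein endothelial cells (3C system) were dosed with chemical and cell-surface E-selectin measured by ELISA 24 h later. Bidirectional curve fitting used DMSO as negative control and baseline.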

Read-out in test [3]: Interleukin-1 alpha (IL1a), IL1A (gene 3552)
As to the kind of experiment: BSK_BE3C_IL1a: BioMAP Diversity Plus: BE3C Assay for Interleukin-1 alpha (IL1a) Biomarker Activity (AID 2283016). To be noted: primary human bronchial epithelial cells; actives raise or lower the signal. The method in brief: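 Human primary bronchial epithelial cells (BE3C system) were dosed with compound and IL-1a measured by ELISA 24 h later. Activity was fitted bidirectionally against DMSO baseline; cytotoxicity was tracked in parallel cultures by SRB total-protein staining.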

Read-out in test [4]: Monocyte Chemoattractant Protein-1 (MCP1), CCL2 (gene 6347)
The test is described as follows: BSK_3C_MCP1: BioMAP Diversity Plus: 3C Assay for Monocyte Chemoattractant Protein-1 (MCP1) Biomarker Activity (AID 2283017). To be noted: primary human endothelial cells (HUVEC); actives raise or lower the signal. The method in brief: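 Primary human umbilical vein endothelial cells (3C system) were exposed to test chemical for 24 h, after which MCP-1 was quantified by ELISA. Activity was fitted bidirectionally against DMSO as negative control and baseline.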

Read-out in test [5]: Human Leukocyte Antigen - DR isotype (HLADR), HLA-DRA (gene 3122)
The test is described as follows: BSK_3C_HLADR: BioMAP Diversity Plus: 3C Assay for Human Leukocyte Antigen - DR isotype (HLADR) Biomarker Activity (AID 2283019). To be noted: primary human endothelial cells (HUVEC); actives raise or lower the signal. The method in brief: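 Primary human umbilical vein endothelial cells (3C system) were dosed with compound and cell-surface HLA-DR was quantified by ELISA at 24 h. Activity was fitted bidirectionally against DMSO as negative control and baseline.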

Read-out in test [6]: Interleukin-8 (IL8), CXCL8 (gene 3576)
The test is described as follows: BSK_3C_IL8: BioMAP Diversity Plus: 3C Assay for Interleukin-8 (IL8) Biomarker Activity (AID 2283020). To be noted: primary human endothelial cells (HUVEC); actives raise or lower the signal. The method in brief: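 Primary human umbilical vein endothelial cells (3C system) were exposed to test chemical for 24 h, then IL-8 was quantified by ELISA. Responses were fitted bidirectionally against DMSO vehicle as baseline.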

Read-out in test [7]: Monokine induced gamma interferon (MIG), CXCL9 (gene 4283)
The test is described as follows: BSK_3C_MIG: BioMAP Diversity Plus: 3C Assay for Monokine induced gamma interferon (MIG) Biomarker Activity (AID 2283021).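 As to AC50: MIG protein level measured by immunoassay in the treated endothelial cultures.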 As to conditions: primary human endothelial cells (HUVEC); actives raise or lower the signal. An outline of the steps: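 Primary human umbilical vein endothelial cells in the 3C system were exposed to chemical for 24 h, after which MIG was quantified by ELISA. Activity was fitted bidirectionally against DMSO as negative control and baseline.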

The target of test [8] is human Vitamin D Receptor (VDR), VDR (gene 7421) (UniProt P11473). The test is described as follows: ATG_VDR_TRANS: Attagene TRANS-FACTORIAL HepG2 Assay for human Vitamin D Receptor (VDR) (AID 2283022; active = hit-call score of the fitted dose curve at least 0.9, where 1 is the maximum). An outline of the steps:
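HepG2 cells were transiently transfected with multiple GAL4-UAS reporter units, so signal reflects exogenous chimeric receptor-Gal4 activity. After 24 h compound exposure, reporter mRNA was measured by RT-PCR, fluorescent labelling and capillary electrophoresis, fitted for gain of signal versus DMSO.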

The nature of test [9]: BSK_3C_SRB: Viability Assessment in the BioMAP Diversity Plus: 3C Assay (AID 2283023).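 Also: fitted both ways against DMSO so a hit may be signal rise or drop.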 As to conditions: primary human endothelial cells (HUVEC). An outline of the steps:
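Primary human umbilical vein endothelial cells in the 3C system were read 24 h after compound dosing. Total protein was stained with 0.1% sulforhodamine B after 10% TCA fixation and read at 560 nm, with bidirectional fitting against DMSO as baseline.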

Read-out in test [10]: Matrix Metallopeptidase 1 (MMP1), MMP1 (gene 4312)
As to the kind of experiment: BSK_BE3C_MMP1: BioMAP Diversity Plus: BE3C Assay for Matrix Metallopeptidase 1 (MMP1) Biomarker Activity (AID 2283024). To be noted: primary human bronchial epithelial cells; actives raise or lower the signal. The method in brief: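 Primary human bronchial epithelial cells were dosed with test chemicals, and MMP1 levels were measured by ELISA 24 h later. Data were fitted bidirectionally against DMSO as the negative control and activity baseline.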

Read-out in test [11]: Pselectin, SELP (gene 6403)
The test is described as follows: BSK_4H_Pselectin: BioMAP Diversity Plus: 4H Assay for Pselectin Biomarker Activity (AID 2283026). As to conditions: primary human endothelial cells (HUVEC); actives raise or lower the signal. The method in brief: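 Primary human umbilical vein endothelial cells were exposed to test chemical for 24 h, then cell-surface P-selectin was quantified by ELISA. Activity was fitted bidirectionally against DMSO as negative control and baseline.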

Test [12] in a line: BSK_4H_SRB: Viability Assessment in the BioMAP Diversity Plus: 4H Assay (AID 2283027).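 Also: cells exposed to compound for 24 h before staining.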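 As to AC50: curves fitted both ways versus DMSO so AC50 may be loss or gain.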 To be noted: primary human endothelial cells (HUVEC). An outline of the steps: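 Human umbilical vein endothelial cells were dosed with chemical and, after 24 h, fixed with 10% TCA, stained with 0.1% sulforhodamine B, and read at 560 nm to give total protein as a cytotoxicity measure. Bidirectional fitting relative to DMSO control.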

A short description of test [13]: BSK_BE3C_SRB: Viability Assessment in the BioMAP Diversity Plus: BE3C Assay (AID 2283028). To be noted: primary human bronchial epithelial cells. The method in brief: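 Human primary bronchial epithelial cells were exposed to test chemicals for 24 h. Total protein in parallel cultures was then measured by staining with 0.1% sulforhodamine B after 10% TCA fixation, with absorbance read at 560 nm. Activity was fitted bidirectionally against DMSO.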

Read-out in test [14]: Thrombomodulin, THBD (gene 7056)
As to the kind of experiment: BSK_3C_Thrombomodulin: BioMAP Diversity Plus: 3C Assay for Thrombomodulin Biomarker Activity (AID 2283029). To be noted: primary human endothelial cells (HUVEC); actives raise or lower the signal. The method in brief: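 Primary human umbilical vein endothelial cells (3C system) were exposed to chemical for 24 h, then thrombomodulin levels were measured by ELISA. Activity was fitted bidirectionally against the DMSO negative control as baseline.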

Read-out in test [15]: Urokinase-type plasminogen activator receptor (uPAR), PLAUR (gene 5329)
As to the kind of experiment: BSK_4H_uPAR: BioMAP Diversity Plus: 4H Assay for Urokinase-type plasminogen activator receptor (uPAR) Biomarker Activity (AID 2283030). To be noted: primary human endothelial cells (HUVEC); actives raise or lower the signal. The method in brief: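 Primary human umbilical vein endothelial cells were exposed to chemical for 24 h before cell-surface uPAR was quantified by ELISA. Activity was fitted bidirectionally against the DMSO negative control baseline.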

Read-out in test [16]: Monocyte Chemoattractant Protein-1 (MCP1), CCL2 (gene 6347)
The test is described as follows: BSK_4H_MCP1: BioMAP Diversity Plus: 4H Assay for Monocyte Chemoattractant Protein-1 (MCP1) Biomarker Activity (AID 2283018). As to conditions: primary human endothelial cells (HUVEC); actives raise or lower the signal. An outline of the steps: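 Human umbilical vein endothelial cells (4H system) dosed with chemical; MCP-1 measured by ELISA 24 h after dosing. Bidirectional curve fitting against DMSO negative control as baseline; parallel SRB total-protein staining tracks overt cytotoxicity.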

Read-out in test [17]: Vascular endothelial growth factor receptor 2 (Homo sapiens) (UniProt P35968)
As to the kind of experiment: BSK_4H_VEGFRII: BioMAP Diversity Plus: 4H Assay for Vascular endothelial growth factor receptor 2 (VEGFR2) Biomarker Activity (AID 2283031).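 As to AC50: cell-surface VEGFR2 protein level quantified by ELISA.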 As to conditions: primary human endothelial cells (HUVEC); actives raise or lower the signal. An outline of the steps:
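Primary human umbilical vein endothelial cells in the BioMAP 4H system were dosed with test chemical, and 24 h later VEGFRII was measured by ELISA. Activity was fitted bidirectionally against DMSO as negative control and baseline.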

The nature of test [18]: BSK_3C_Vis: BioMAP Diversity Plus: 3C Assay for Morphology Visualization (AID 2283025).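 Also: fitted both ways so gain or loss versus DMSO counts.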 To be noted: primary human endothelial cells (HUVEC). An outline of the steps: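 Human umbilical vein endothelial cells in the 3C system were imaged by light microscopy 24 h after chemical dosing to record cell morphology. Activity was fitted bidirectionally against DMSO as negative control and baseline; the endpoint serves as a background control.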

The target in test [19] is human Thyroid Receptor alpha (THRa1), THRA (gene 7067) (UniProt P10827). As to the kind of experiment: ATG_THRa1_TRANS: Attagene TRANS-FACTORIAL HepG2 Assay for human Thyroid Receptor alpha (THRa1) (AID 2283014; active = hit-call score of the fitted dose curve at least 0.9, where 1 is the maximum). An outline of the steps:
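HepG2 cells transiently transfected with multiplexed GAL4-UAS reporter units for exogenous chimeric THRa1-Gal4; reporter mRNA measured 24 h after dosing by RT-PCR, 6-FAM labelling, HpaI digestion and capillary electrophoresis. Gain-of-signal fitted versus DMSO baseline.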

Chain of human Thyroid Receptor alpha (THRa1), THRA (gene 7067) (P10827 whole entry, looked up, the tested form may be a part): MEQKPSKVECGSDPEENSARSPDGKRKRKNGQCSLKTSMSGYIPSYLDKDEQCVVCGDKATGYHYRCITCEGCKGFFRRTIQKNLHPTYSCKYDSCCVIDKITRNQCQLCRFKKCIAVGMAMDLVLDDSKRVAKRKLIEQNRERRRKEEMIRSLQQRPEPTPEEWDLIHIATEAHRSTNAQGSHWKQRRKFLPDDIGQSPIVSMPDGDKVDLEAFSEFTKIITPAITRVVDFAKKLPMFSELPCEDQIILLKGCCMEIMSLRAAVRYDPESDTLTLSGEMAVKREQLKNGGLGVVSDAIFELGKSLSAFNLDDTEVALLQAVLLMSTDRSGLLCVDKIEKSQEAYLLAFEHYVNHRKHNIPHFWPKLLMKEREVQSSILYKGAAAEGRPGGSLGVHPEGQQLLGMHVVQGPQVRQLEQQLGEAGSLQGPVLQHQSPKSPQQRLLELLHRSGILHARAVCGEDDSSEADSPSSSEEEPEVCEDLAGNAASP
Chain of E-selectin (Homo sapiens) (P16581 whole entry, looked up): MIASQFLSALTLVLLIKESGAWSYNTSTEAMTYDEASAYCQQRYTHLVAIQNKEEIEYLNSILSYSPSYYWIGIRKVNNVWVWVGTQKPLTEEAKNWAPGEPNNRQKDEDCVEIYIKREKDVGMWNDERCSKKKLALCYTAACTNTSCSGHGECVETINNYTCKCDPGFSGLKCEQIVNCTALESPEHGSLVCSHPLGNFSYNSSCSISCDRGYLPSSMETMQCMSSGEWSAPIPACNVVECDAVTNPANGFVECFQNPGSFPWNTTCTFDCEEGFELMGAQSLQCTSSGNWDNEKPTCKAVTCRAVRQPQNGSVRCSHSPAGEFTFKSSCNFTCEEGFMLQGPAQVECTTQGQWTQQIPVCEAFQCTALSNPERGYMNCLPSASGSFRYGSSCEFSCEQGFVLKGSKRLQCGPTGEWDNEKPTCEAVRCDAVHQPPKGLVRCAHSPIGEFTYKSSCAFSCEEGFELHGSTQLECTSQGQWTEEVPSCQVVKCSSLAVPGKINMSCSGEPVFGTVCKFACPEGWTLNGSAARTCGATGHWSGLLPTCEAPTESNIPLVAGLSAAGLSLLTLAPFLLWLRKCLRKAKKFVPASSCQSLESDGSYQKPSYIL
Chain of human Vitamin D Receptor (VDR), VDR (gene 7421) (P11473 whole entry, looked up, the tested form may be a part): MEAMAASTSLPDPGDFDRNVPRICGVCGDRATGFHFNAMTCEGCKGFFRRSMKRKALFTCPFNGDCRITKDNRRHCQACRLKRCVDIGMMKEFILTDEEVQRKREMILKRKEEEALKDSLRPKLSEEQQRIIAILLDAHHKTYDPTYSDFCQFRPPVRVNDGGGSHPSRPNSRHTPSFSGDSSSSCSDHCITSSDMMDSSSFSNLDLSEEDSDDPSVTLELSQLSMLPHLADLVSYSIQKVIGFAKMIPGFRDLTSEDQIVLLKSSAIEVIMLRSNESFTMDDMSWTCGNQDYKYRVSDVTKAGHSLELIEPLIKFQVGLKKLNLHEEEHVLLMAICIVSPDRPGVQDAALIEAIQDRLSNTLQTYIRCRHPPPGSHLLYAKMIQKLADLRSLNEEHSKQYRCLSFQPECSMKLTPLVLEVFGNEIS

In the case of `Cc1ccc(N)cc1O`, the call in [1], in test [2], in test [3], in [4], in test [5] and in test [6] was inactive. The outcome in test [7], in test [8], in [9], in test [10], in [11] and in test [12] was inactive. In addition, the outcome in test [13], in [14] and in [15] was inactive.

As a reminder, the AC50 is the concentration at which the activity in the assay is half-maximal. With `Fc1ccccc1[C@@H](F)COC1CCC(Nc2ncnc3[nH]ncc23)CC1` (some centres not stated), the result in [2], in test [3], in test [16], in test [7], in test [8] and in test [10] was inactive. The outcome in test [13], in test [14] and in [17] was inactive. In addition, the AC50 in test [5] is 15.4 µM (active); in [6] it was 20 µM (active); in test [9], 27.6 µM (active); in test [11], 29.2 µM (active); in test [12] it was 30 µM (active); in test [15] it was 28.2 µM (active).

On to `CC1=CC(=O)CC(C)(C)C1`, for which the result in [2], in test [3], in [16], in test [5], in test [6] and in [7] was inactive. Also, the result in test [9], in test [10], in test [18], in [11], in [13] and in test [14] was inactive. Besides, the result in test [15] and in test [17] was inactive.

Consider `O=P(OC(CCl)CCl)(OC(CCl)CCl)OC(CCl)CCl`, for which the AC50 in test [1] is 26 µM (active); in test [10] it was 7.97 µM (active). For the same compound, the compound was called inactive in test [19], in test [2], in test [3], in test [4], in test [5] and in [7]. In addition, the result in test [9], in test [11], in [13], in [14] and in test [15] was inactive.

For `CCCC(=O)OCC`, the result in test [1], in test [2], in test [3], in test [16], in test [5] and in test [6] was inactive. For the same compound, the outcome in test [7], in [8], in test [9], in [10], in [18] and in test [11] was inactive. For the same compound, the result in test [12], in test [13], in [14], in [15] and in test [17] was inactive.

Regarding `CC[C@H]1OC(=O)[C@H](C)[C@@H](O[C@H]2C[C@@](C)(OC)[C@@H](O)[C@H](C)O2)[C@H](C)[C@@H](O[C@@H]2O[C@H](C)C[C@H](N(C)C)[C@H]2O)[C@](C)(O)C[C@@H](C)C(=O)[C@H](C)[C@@H](O)[C@]1(C)O`, the outcome in test [1], in [19], in [2], in test [3], in test [16] and in test [5] was inactive. Further, the outcome in test [6], in [7], in test [8], in test [9], in test [10] and in [18] was inactive. Besides, the outcome in test [11], in test [12], in test [13], in test [14], in [15] and in test [17] was inactive.

Regarding `CCOC(=O)COc1ccc2c(c1)CC(NCC(O)c1cccc(Cl)c1)CC2` (configuration not stated), the call in test [1], in test [19], in test [3], in test [10], in test [13] and in test [14] was inactive. The AC50 in test [2] is 31.4 µM (active); in [4] it was 33.6 µM (active); in test [5], 27.6 µM (active); in test [7], 28.3 µM (active); in test [9] it was 26.7 µM (active); in [18], 34.2 µM (active). Besides, the AC50 in [11] is 29.8 µM (active); in test [15], 28.7 µM (active); in test [17], 34.5 µM (active).
